Most compounds without a hit are left out; they make up all but 4.8% or so of the library.
STAT1 activator = STAT1 signaling activators, primary screen, cell-based, HTS, luciferase reporter; NIH 3T3 STAT1-luciferase reporter, IFN-gamma, luminescence; 100% = IFN-gamma alone, no compound; activation (% of control), % at 5.5 µM; actives 2.6% (n = 200,000); AID 932, 2007;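 active = activation above the screen-wide mean activation plus 3 SD, cut at about 130% in these data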;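 also: raw ratio to IFN-gamma control signal so 100% means no change and 0% no light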
Hsp70 act = Hsp70 transcriptional activators, primary screen, cell-based, HeLa, Hsp70 promoter luciferase, luminescence, 10 µM. HeLa Hsp70 promoter luciferase reporter; scaled: vehicle 0, proteasome-inhibitor control 100%. actives 0.04% (n = 200,000). activation, % at 10 µM;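 active = activation above the mean across all tested compounds plus 3 SD, cutoff set per campaign, cut at about 5.5% in these data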;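 also: 100% = MG132 at 30 µM as the positive control and 0% = DMSO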
APP 5UTR inh = inhibitors of APP translation via 5'UTR reporter, primary screen, APP 5'UTR luciferase, SH-SY5Y cells; SH-SY5Y APP 5'UTR-luciferase reporter, luminescence; inhibition, % at 2 µM; actives 0.82% (n = 190,000); AID 1285, 2008;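 active = inhibition above a set limit, derived from the sample mean plus 3 SD, cut at about 45% in these data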
Wee1 stabilizer = Wee1 degradation inhibitors, primary screen, cell-based, HeLa, Wee1K328M-luciferase, luminescence; HeLa Luc-Wee1K328M stability; 100% = proteasome inhibitor MG132 effect; reporter increase, % at 5 µM; actives 1.2% (n = 220,000);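 active = activation above the mean of all tested compounds plus 3 SD, set per screening run, cut at about 8.8% in these data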;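 also: cells exposed to compound for 20 h before luminescence read; 0% = DMSO alone and 100% = MG132 at 30 µM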
Target sequence (P30291 whole entry K328M): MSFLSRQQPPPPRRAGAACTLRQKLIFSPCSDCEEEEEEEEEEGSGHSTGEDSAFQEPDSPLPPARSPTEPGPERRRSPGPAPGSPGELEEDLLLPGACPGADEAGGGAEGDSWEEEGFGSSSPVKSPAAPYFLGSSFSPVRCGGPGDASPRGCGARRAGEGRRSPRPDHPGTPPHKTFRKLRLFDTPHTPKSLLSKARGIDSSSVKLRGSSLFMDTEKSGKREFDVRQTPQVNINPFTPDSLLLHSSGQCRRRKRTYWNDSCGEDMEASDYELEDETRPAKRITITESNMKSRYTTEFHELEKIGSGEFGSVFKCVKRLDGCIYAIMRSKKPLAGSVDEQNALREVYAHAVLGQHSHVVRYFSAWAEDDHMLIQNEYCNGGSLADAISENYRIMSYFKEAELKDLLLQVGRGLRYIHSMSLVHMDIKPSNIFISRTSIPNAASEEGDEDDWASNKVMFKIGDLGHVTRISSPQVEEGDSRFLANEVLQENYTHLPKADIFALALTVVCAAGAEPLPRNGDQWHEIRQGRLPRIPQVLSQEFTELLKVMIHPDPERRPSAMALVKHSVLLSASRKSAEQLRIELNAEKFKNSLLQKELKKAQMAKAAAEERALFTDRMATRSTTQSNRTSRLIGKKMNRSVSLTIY
APP 5'UTR act = activators of APP 5'UTR luciferase reporter, primary screen, SH-SY5Y cells; activation, % at 2 µM; AID 1276, 2008; actives 1% (n = 190,000); SH-SY5Y APP 5'UTR luciferase reporter, luminescence; zero percent = DMSO vehicle wells;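 active = activation above a set limit, based on mean plus 3 SD of controls, cut at about 140% in these data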
NF-kB expr up = activators of NF-kB expression in neurons, primary screen, cell-based, HTS; human neuronal cells, NF-kB reporter expression; stronger effect = higher value; fold change at 12.5 µM; actives 1.6% (n = 190,000); in the data active = fold change above about 3.3
Numbers without * were called inactive; · = no result given.

SMILES | STAT1 activator | Hsp70 act | APP 5UTR inh | Wee1 stabilizer | APP 5'UTR act | NF-kB expr up
CC1CCN(c2nc(-c3cccnc3)nc3scc(-c4ccccc4)c23)CC1 | 97 | 0 | 4 | -1 | -4 | 0.9
CC(C)c1ccc(OCC(=O)N2CCCCCC2)c(Br)c1 | 137* | 0 | -33 | 1 | 33 | 1.7
c1ccc(N2CCN(c3nc4cc5c(cc4s3)OCO5)CC2)cc1 | 146* | 0 | -80 | 8 | 80 | 3.8*
CC(=O)Nc1ccc(Nc2ncnc3c2cnn3-c2cccc(C)c2)cc1 | 144* | 0 | -32 | 5 | 32 | 1.3
CCn1c(CSc2nc3ccccc3s2)nnc1SCC(=O)OC(C)(C)C | 98 | 0 | -2 | -1 | 2 | 1.1
Cc1c(-c2n[nH]c(=S)n2-c2ccc(Br)cc2)nnn1-c1ccc(Cl)cc1 | 98 | 0 | -2 | -1 | 2 | 1.1
COc1ccccc1Nc1ncc(-c2cccs2)s1 | 136* | 0 | -9 | 0 | 9 | 5.1*
CCOC(=O)Cn1cnc2c(cnn2-c2ccc(Cl)cc2)c1=O | 106 | 0 | 5 | -1 | -5 | 1.6
COc1ccc(C(=O)NCC(=O)OCC(=O)c2cc(OC)c(OC)c(OC)c2)cc1OC | 94 | 0 | -7 | -3 | 7 | 1.1
CCC(=O)Nc1nc2cc(OC)ccc2s1 | 140* | 0 | -86 | 2 | 87 | 3.6*
COc1ccc(-c2nc3ccccc3c(=O)n2CCOc2ccccc2C)cc1 | 92 | 0 | 3 | -4 | -3 | 1.2
Cc1cc(C(=O)C(=O)N(C)C)c(C)n1-c1ccc([N+](=O)[O-])cc1 | 104 | 0 | -9 | -1 | 9 | 1
NS(=O)(=O)c1ccc(NC(=O)COC(=O)c2ccc(Cl)cc2[N+](=O)[O-])cc1 | · | · | · | 11* | · | ·
COc1cccc(NC(=O)CN(C)C(=O)COc2ccc3ccccc3c2)c1 | 99 | 0 | -4 | 2 | 4 | 0.9
Cc1ccc2[nH]c(O)c(N=Nc3nc4ccccc4s3)c2c1 | · | · | · | -3 | · | ·
CCOC(=O)N/N=C/c1c(C)nn(-c2cccc(C(F)(F)F)c2)c1Cl | 100 | 0 | 86* | 4 | -86 | 1.8
COc1cc2c(cc1NC(=O)c1cccc(S(=O)(=O)N(C)C)c1)oc1ccccc12 | 134* | 0 | -20 | 1 | 20 | 1.4
Cc1ccc(C(=O)NN(C)c2nc3ccccc3nc2C(F)(F)F)cc1 | 99 | 0 | -4 | 4 | 4 | 1.2
Cc1cccc(-c2nc(=S)c3c(o2)CCCC3)c1 | 139* | 0 | -118 | 2 | 118 | 2.7
CCCCC(=O)NCc1ccccc1Cl | 104 | 0 | -9 | -1 | 9 | 1.1
CC(C)c1ccc(C(=O)NN2C(=O)C3CCCCC3C2=O)cc1 (centres undefined) | 144* | 0 | -55 | 2 | 55 | 1.6
CC1=Nc2cc([N+](=O)[O-])ccc2NC(C)(C)C1 | 102 | 0 | -136 | 2 | 136* | 1.1
COc1ccc(NC(=O)Cc2ccc(Cl)c(Cl)c2)cn1 | 106 | 0 | -9 | 0 | 9 | 1.1
CC(=O)Nc1ccc(-c2csc(Nc3ccc(Cl)cn3)n2)cc1 | 118 | 0 | -28 | 3 | 28 | 1.2
CC(=O)Oc1ccc(NC(=O)CSc2ccccc2)cc1 | 106 | 0 | 1 | 1 | -1 | 4.2*
SMILES | STAT1 activator | Hsp70 act | APP 5UTR inh | Wee1 stabilizer | APP 5'UTR act | NF-kB expr up
COCCNC(=O)C(C)N(c1ccc(OC)cc1)S(C)(=O)=O (centres undefined) | 95 | 0 | 12 | 10* | -12 | 1.1
COCCN1C(=O)C(=O)/C(=C(/O)c2ccc3c(c2)OCCO3)C1c1ccc(C(=O)OC)cc1 (centres undefined) | 97 | 0 | 8 | -1 | -8 | 1.1
O=C1N/C(=C/c2ccc(N3CCOCC3)o2)C(=O)N1c1ccccc1 | 100 | 1 | 54* | 4 | -54 | 6.2*
CC(=O)c1ccc(OCCCC(=O)Nc2ccc(C)c(S(=O)(=O)N(C)C)c2)cc1 | 96 | 0 | 15 | -1 | -15 | 0.58
COc1ccc2nc(NC(=O)CCn3cccc3)sc2c1 | 115 | 0 | 21 | 5 | -21 | 1.1
COC(=O)c1ccc(C(=O)OC)c(NS(=O)(=O)c2ccc(NC(C)=O)cc2)c1 | 111 | 0 | -3 | -1 | 3 | 1.2
CCOC(=O)COc1ccc2ccccc2c1/C=C/[N+](=O)[O-] | 102 | 1 | 62* | 0 | -62 | 2
COc1ccc(S(=O)(=O)NCc2ccccn2)c(Cl)c1Cl | 105 | 0 | -2 | 0 | 2 | 1.1
CS/C(N)=N/N=C/c1ccc([N+](=O)[O-])cc1 | 131* | 0 | -41 | 0 | 41 | 1.9
O=C(C1CC1)N1CCN(c2nc3ccccc3s2)CC1 | 131* | 0 | -94 | 1 | 94 | 2.2
COc1cc2c(cc1NC(=O)C1CCCO1)oc1ccccc12 (centres undefined) | 147* | 0 | -162 | -1 | 162* | 5.6*
O=C(Nc1cnc2ccccn2c1=O)c1ccc(Cl)cc1 | 130* | 0 | -19 | -2 | 19 | 2.4
Cc1ccc(/C=c2\sc3nc(-c4cccs4)nn3c2=O)o1 | 96 | 0 | 10 | 3 | -10 | 1
CC(/C=N/NC(=O)c1cc(-c2ccncc2)nc2ccccc12)=C\c1ccco1 | 113 | 0 | 88* | 1 | -88 | 2.1
Cc1ccccc1C(=O)Nc1ccc(N2CCCC2)cc1 | 131* | 0 | -7 | 10* | 7 | 2.1
CC1CCc2c(sc3nc(SCC(=O)O)n(-c4ccccc4)c(=O)c23)C1 (centres undefined) | · | · | · | -2 | · | ·
CCn1ccc(C(=O)Nc2ccc(Cl)cn2)n1 | 131* | 0 | · | 2 | · | 2.8
O=C(CSc1ccc(F)cc1)Nc1ccc(C2SCCS2)cc1 | · | · | · | 9.5* | · | ·
Cc1ccc(NS(=O)(=O)c2ccc(CCC(=O)N3CCCC3)cc2)cc1 | 90 | 0 | -4 | 0 | 4 | 1.3
CCOC(=O)c1sc2ncn(CC(=O)NCC3CCCO3)c(=O)c2c1C (centres undefined) | 97 | 0 | -2 | 2 | 2 | 1.4
CCOC(=O)N=Nc1c(O)n(CC(=O)OC)c2ccccc12 | 96 | 0 | -4 | -1 | 4 | 1.3

Screening data deposited in PubChem by several laboratories.
